# Test results published in PubChem BioAssay (NCATS).
# Where “and” joins values, the source holds several entries; their conditions need not be identical. Equal values may be shown once. Inconclusive results are not listed. Where a call stands in place of a potency, no number is given. Calls of active or inactive are those of the source. The call rests on the fitted dose curve; in most records, active means well fitted cell-killing curve with a large enough effect; inconclusive means small, poorly fitted or top-dose-only effect, or effect the other way; inactive means flat fitted curve, though single readings scatter.
# Test system: Tov-21-G
# Experiment: Primary qHTS to identify gynecologic anti-cancer compounds using libraries of approved drugs and bioactive compounds (AID 1345084); further: nearly all actives have a fitted effect of over 55% in size
# Conditions: Gynecologic cancer cell panel viability, ATPlite luminescence, 48 h; series mostly up to 57.5 µM
# Procedure, shortened: (§1)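 ATP-based viability (ATPlite), 1,000 cells/well, 16 h pre-incubation, 48 h compound at 37 C, 5% CO2, 15 min RT before read.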
# Potency means the concentration at half of the fitted maximal effect.
row,SMILES,Potency
1,OC[C@H]1O[C@@H](n2cnc3c(=S)nc[nH]c32)[C@H](O)[C@@H]1O,891 nM (active)
2,CCCCOc1ccc(OCCCN2CCOCC2)cc1,inactive
3,CC(C)n1nc(-c2cc3cc(O)ccc3[nH]2)c2c(N)ncnc21,11.2 µM (active) and 4.47 µM (active)
4,CCCN1CCCC[C@H]1C(=O)Nc1c(C)cccc1C,inactive
5,CC(=O)Oc1ccc2c(c1)CC[C@@H]1[C@@H]2CC[C@]2(C)[C@@H](O)CC[C@@H]12,inactive
6,CC(C)(C)NC(=O)[C@@H]1CN(Cc2cccnc2)CCN1C[C@@H](O)C[C@@H](Cc1ccccc1)C(=O)N[C@H]1c2ccccc2C[C@H]1O,inactive
7,CC(Cc1cccc(C(F)(F)F)c1)NCCOC(=O)c1ccccc1 (stereo not given),inactive

# Test system: Tov112D
# Experiment: as above
# Conditions: Gynecologic cancer cell panel viability, ATPlite luminescence, 48 h; series mostly up to 57.5 µM
# Procedure, shortened: as §1
row,SMILES,Potency
1,CCCCCCCCCCCCCCCCCC(=O)OCC(O)CO (stereo not given),inactive
2,CN1[C@@H]2CC[C@H]1CC(OC(=O)c1c[nH]c3ccccc13)C2 (stereo not given in full),inactive
3,CCCOC(C(=O)OC1CCN(C)CC1)(c1ccccc1)c1ccccc1,inactive
4,CO/N=C1\CN(c2nc3c(cc2F)c(=O)c(C(=O)O)cn3C2CC2)CC1CN (stereo not given),inactive
5,COc1cc2c(cc1OC)C(C(C(=O)N(CCc1ccc(OC)c(OC)c1OC)CCc1ccc(OC)c(OC)c1OC)c1ccccc1)=NCC2 (stereo not given),inactive
6,Oc1c(Cl)cc(Cl)cc1Sc1cc(Cl)cc(Cl)c1O,inactive
7,O=C1c2ccccc2C(=O)C1c1ccccc1,inactive
8,Cc1ccc(O)c2ncccc12,inactive
9,O=C(Nc1ccc(Oc2ccc(Cl)cc2)c(Cl)c1)c1cc(I)cc(I)c1O,inactive
10,CC(=O)[C@H]1CC[C@H]2[C@@H]3C[C@H](C)C4=CC(=O)CC[C@]4(C)[C@H]3[C@@H](O)C[C@]12C,inactive
11,O=C(OCC(O)CO)c1ccccc1Nc1ccnc2cc(Cl)ccc12 (stereo not given),inactive
12,CCN1CCC[C@H]1CNC(=O)c1c(OC)ccc(Br)c1OC,inactive
13,CC(C)COC(=O)c1ccc(N)cc1,inactive
14,O=C1OCCN1/N=C/c1ccc([N+](=O)[O-])o1,inactive
15,Oc1ccc(O)cc1,inactive
16,C[C@]12C=CC(=O)C=C1CC[C@@H]1[C@@H]2[C@@H](O)C[C@@]2(C)[C@H]1CC[C@]2(O)C(=O)CO,inactive
17,O=C1OC(c2ccc(O)cc2)(c2ccc(O)cc2)c2ccccc21,inactive

row,SMILES,Potency
1,NCCc1ccn[nH]1,inactive
2,COc1cccc2c1C(=O)c1c(O)c3c(c(O)c1C2=O)C[C@@](O)(C(=O)CO)C[C@@H]3O[C@H]1C[C@H](N)[C@H](O)[C@H](C)O1,891 nM (active)
3,CC(CCc1ccccc1)NCC(O)c1ccc(O)c(C(N)=O)c1 (stereo not given),inactive
4,C#C[C@]1(O)CC[C@H]2[C@@H]3CCc4cc(OC5CCCC5)ccc4[C@H]3CC[C@@]21C,inactive
5,CCCCC1=NC2(CCCC2)C(=O)N1Cc1ccc(-c2ccccc2-c2nn[nH]n2)cc1,inactive
6,O=C(CCN1CCC(c2ccccc2)C1)c1ccc2c(c1)OCCO2 (stereo not given),inactive
7,C=CCc1ccc(O)c(OC)c1,inactive
8,C[C@]12CC[C@@H]3c4ccc(O)cc4CC[C@H]3[C@@H]1C[C@@H](O)[C@@H]2O,inactive
9,O=c1[nH]c(=O)n([C@H]2CCCO2)cc1F,inactive
10,C[C@]12CC[C@H]3[C@@H](CCC4=CC(=O)CC[C@@]43C)[C@@H]1CC[C@@H]2C(=O)CO,inactive
11,CC(=O)OCC(=O)NCCCOc1cccc(CN2CCCCC2)c1,inactive
12,CCCCOc1ccc(OCCCN2CCOCC2)cc1,inactive
13,CC(C)n1nc(-c2cc3cc(O)ccc3[nH]2)c2c(N)ncnc21,7940 nM (active)
14,CCCN1CCCC[C@H]1C(=O)Nc1c(C)cccc1C,inactive
15,CC(C)(C)NC(=O)[C@@H]1CN(Cc2cccnc2)CCN1C[C@@H](O)C[C@@H](Cc1ccccc1)C(=O)N[C@H]1c2ccccc2C[C@H]1O,inactive
16,CC(Cc1cccc(C(F)(F)F)c1)NCCOC(=O)c1ccccc1 (stereo not given),inactive
